Source: PubChem BioAssay (National Center for Advancing Translational Sciences (NCATS))
DT40 TDP1 CPT – growth inhibition of DT40 Tdp1-/-;hTDP1 cells with camptothecin (screen for TDP1 inhibitors); Potency, µM (doses to about 46.2 µM), inactives show top-dose activity change, negative = growth inhibition, usual class: inhibitors; chicken DT40 Tdp1-/-;hTDP1 cells + 20 nM CPT, ATP luminescence, 48 h; 420,000 compounds, 12% hits; also: nearly all actives have a fitted effect of over 55% in size
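Cell growth measured by CellTiter-Glo luminescence after a minimum 48 h, 37 C compound exposure with 20 nM CPT in Tdp1-knockout DT40 cells stably expressing hTDP1, seeded 400/well; qHTS titration format.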
DT40 TDP1 no CPT – qHTS for Inhibitors of human tyrosyl-DNA phosphodiesterase 1 (TDP1): qHTS in cells in absence of CPT. DT40 Tdp1-/- hTDP1 cells, no CPT, ATP luminescence, 48 h. Potency, µM (titrated, usually from 46.2 µM), for the others: top-dose activity change, negative = growth inhibition, usual class: inhibitors. 420,000 compounds, 15% hits. AID 686978, 2013; also: nearly all actives have a fitted effect of over 55% in size
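Readout: luminescence from CellTiter-Glo after 30 min in the dark at RT. Cells: DT40 Tdp1-/- with stable hTDP1, 400/well. Exposure: compounds alone, ≥48 hr, 37 °C.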
RORgamma inh – inhibitors of mouse ROR gamma transcriptional activity | Drosophila S2 Gal4-RORgamma UAS-luciferase reporter, 20 h | Potency, µM (highest dose often 53.6 µM), for inactives: at the top dose activity change, negative = inhibition, actives largely listed as inhibitors | 310,000 compounds, 5.4% hits | P51450; also: nearly all actives have a fitted effect of over 60% in size
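Luminescence from a UAS-regulated Photinus luciferase reporter in stably transfected Drosophila Schneider cells is measured; decreased signal marks ROR gamma inhibition. Fusion expression is induced by 700 uM copper sulfate for 20 hr.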
Gal4-VP16 FLuc – inhibits Gal4-VP16 luciferase reporter, ROR gamma counter-screen; Drosophila S2 Gal4-VP16 UAS-luciferase, luminescence, 20 h; Potency, µM (top dose mostly 53.6 µM), inactives show top-dose activity, negative = inhibition, actives largely listed as inhibitors; 310,000 compounds, 3.5% hits;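 also: Gal4-VP16 expression switched on by copper sulfate through the metallothionein promoter; nearly all actives have a fitted effect of over 50% in size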
ELG1 DNA repair – inhibitors of ELG1-dependent DNA repair in HEK293T cells | HEK293T ELG1-luciferase reporter, luminescence, 16 h; DNA damage induced by 5-fluorouridine | Potency, µM (highest dose often 46.1 µM), without a hit: at the top dose activity change, negative = inhibition, hits mostly inhibitors | 330,000 compounds, 2.3% hits | AID 504467; also: nearly all actives have a fitted effect of over 55% in size
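DMSO vehicle served as the neutral condition. Each well held 2,000 cells given 5-fluorouridine plus compound; after 16 hr at 37 °C/5% CO2, ONE-Glo was added and luciferase measured 30 min later.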
12-LOX inh – blocks human arachidonate 12S-lipoxygenase. purified 12hLO, xylenol orange hydroperoxide absorbance. Potency, µM (series often up to 108 µM), for inactives: at the highest dose activity change, negative = inhibition, actives largely listed as inhibitors. 580,000 compounds, 1.1% hits. AID 1671190
Target sequence (P18054 whole entry, looked up): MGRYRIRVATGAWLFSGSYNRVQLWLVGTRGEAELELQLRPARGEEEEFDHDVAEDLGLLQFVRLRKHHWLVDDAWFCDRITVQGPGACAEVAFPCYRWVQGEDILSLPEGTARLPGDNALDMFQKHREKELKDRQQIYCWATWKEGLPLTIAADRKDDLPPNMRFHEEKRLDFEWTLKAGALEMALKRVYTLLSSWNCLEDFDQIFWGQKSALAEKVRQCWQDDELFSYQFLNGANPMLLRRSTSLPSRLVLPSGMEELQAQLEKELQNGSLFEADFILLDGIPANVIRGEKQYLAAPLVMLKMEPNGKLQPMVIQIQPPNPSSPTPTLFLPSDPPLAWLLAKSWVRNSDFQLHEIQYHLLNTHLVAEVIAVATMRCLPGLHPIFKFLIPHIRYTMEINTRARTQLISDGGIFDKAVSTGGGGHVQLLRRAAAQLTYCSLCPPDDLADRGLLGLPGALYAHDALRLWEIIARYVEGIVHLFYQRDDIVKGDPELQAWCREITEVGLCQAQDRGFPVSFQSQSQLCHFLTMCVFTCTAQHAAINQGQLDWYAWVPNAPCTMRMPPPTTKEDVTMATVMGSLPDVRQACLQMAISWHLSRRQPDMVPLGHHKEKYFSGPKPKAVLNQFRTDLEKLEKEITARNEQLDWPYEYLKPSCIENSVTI
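Purified human 12hLO at 150 nM in 25 mM Hepes, 0.01% Triton X-100, pH 7.0, preincubated 15 min at room temperature with compound. Reaction started with 40 uM arachidonic acid, 30 min at room temperature. Hydroperoxide measured by Fe-xylenol orange, 573/405 nm absorbance ratio.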
Active calls of the source: *. Most compounds without a hit are left out; they make up all but 15% or so of the library. Calls follow the shape of the dose curve; as a rule, active = well fitted curve in the direction sought with a large enough effect; inconclusive = small, poorly fitted or top-dose-only effect, or another doubt; inactive = no such curve, though single readings can be large; an effect the other way counts as inactive or inconclusive. % is scaled to controls: 0 for no effect and ±100 for the full control effect; potency is read from the fitted curve at half-maximal effect.

Results for Cc1ccc(C(=O)NN=C2CCCCCC2)s1 ?
DT40 TDP1 CPT: 5%; DT40 TDP1 no CPT: 0%; RORgamma inh: inconclusive; Gal4-VP16 FLuc: -10%; ELG1 DNA repair: 0%; 12-LOX inh: 22%

How did O=C(OCc1ccc(C(=O)c2ccccc2)cc1)c1cccc(-c2nnc(-c3ccccc3)o2)c1 do in these assays?
DT40 TDP1 CPT: 16µM*; DT40 TDP1 no CPT: inconclusive; RORgamma inh: 2%; Gal4-VP16 FLuc: -25%; ELG1 DNA repair: -25%; 12-LOX inh: 11%

Results for O=C(O)CCCCCN1C(=O)CSC1=S ?
DT40 TDP1 CPT: -28%; DT40 TDP1 no CPT: inconclusive; RORgamma inh: 5µM*; Gal4-VP16 FLuc: -16%; ELG1 DNA repair: -6%; 12-LOX inh: 0%

What do the screens show for `O=[N+]([O-])c1ccc(SN2CCCCC2)c([N+](=O)[O-])c1`?
12-LOX inh: -5%

Results for O=C(O)c1cc(-c2cccnc2)nc2ccc(Br)cc12 ?
DT40 TDP1 CPT: inconclusive; DT40 TDP1 no CPT: 22%; RORgamma inh: -6%; Gal4-VP16 FLuc: -4%; ELG1 DNA repair: -6%; 12-LOX inh: 0%

What do the screens show for `CC(C)CN(C(=O)COC(=O)CCc1nc2ccccc2s1)c1c(N)n(Cc2ccccc2)c(=O)[nH]c1=O`?
DT40 TDP1 CPT: 16µM*; DT40 TDP1 no CPT: inconclusive; ELG1 DNA repair: 3%; 12-LOX inh: -7%

What do the screens show for `OC(CN1CCN(C(c2ccccc2)c2ccccc2)CC1)c1ccc(Br)cc1` (configuration not stated)?
DT40 TDP1 CPT: 18µM*; DT40 TDP1 no CPT: inconclusive; RORgamma inh: 18%; Gal4-VP16 FLuc: 5%; ELG1 DNA repair: inconclusive; 12-LOX inh: inconclusive

Results for CNC(=O)/C=C/c1cccc([N+](=O)[O-])c1 ?
12-LOX inh: -30%

Results for CCOc1ccc(C(=O)COC(=O)Cc2n[nH]c(=O)c3ccccc23)cc1 ?
DT40 TDP1 CPT: 0.92µM*; DT40 TDP1 no CPT: 0.73µM*; ELG1 DNA repair: inconclusive; 12-LOX inh: 0%

What do the screens show for `CCCN(CCC)c1nc(N(CCC)CCC)[nH]c(=O)n1`?
DT40 TDP1 CPT: 23µM*; DT40 TDP1 no CPT: 18µM*; RORgamma inh: 5%; Gal4-VP16 FLuc: -1%; ELG1 DNA repair: inconclusive; 12-LOX inh: -9%

How did CC(Cc1cccs1)NC(=O)Nc1ccc(F)cc1 (configuration not stated) do in these assays?
DT40 TDP1 CPT: -14%; DT40 TDP1 no CPT: inconclusive; RORgamma inh: 16%; Gal4-VP16 FLuc: 4%; ELG1 DNA repair: inconclusive; 12-LOX inh: -8%

How did CCn1ncc(Cl)c1C(=O)Nc1cc([N+](=O)[O-])ccc1OC do in these assays?
DT40 TDP1 CPT: 10%; DT40 TDP1 no CPT: -1%; RORgamma inh: 1%; Gal4-VP16 FLuc: -4%; ELG1 DNA repair: 8%; 12-LOX inh: -17%

How did CCCn1c(NC(=O)C2COc3ccccc3O2)nc2ccccc21 (configuration not stated) do in these assays?
DT40 TDP1 CPT: 18µM*; DT40 TDP1 no CPT: 18µM*; RORgamma inh: 1.4µM*; Gal4-VP16 FLuc: 1.4µM*; ELG1 DNA repair: 9%; 12-LOX inh: -2%

How did CCn1nc(C(=O)NC(CC(=O)OC)c2ccc(F)cc2)c2ccccc2c1=O (configuration not stated) do in these assays?
12-LOX inh: -7%

Results for COc1ccc(C(=O)N2CCc3ccc(C(=O)NCc4ccccc4OC)cc32)cc1 ?
12-LOX inh: 3%

What do the screens show for `Cc1ccccc1OCC1CN(Cc2c[nH]c3ccccc23)C(=O)c2c(ccnc2-c2ccc(OCC(=O)O)cc2)O1` (configuration not stated)?
12-LOX inh: 15%
